From PubChem BioAssay (NCI)
This is part of a sample that, as a whole, favours compounds with a hit. Of some 83,000 tested, about 20% had one in any assay.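 Compound tested at a single concentration for 48 hours in 96-well plates; a percent growth value below 10 was scored as active.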 Unmarked numbers belong to inactive results. The source made the active and inactive calls.

Experiments:
Assay in all cases: NCI-60 one-dose screen, 48 h (100 = growth as untreated, 0 = no growth, -100 = all killed)
Settings in all cases: 10 µM
SK-MEL-2 melanoma = test system: SK-MEL-2 melanoma
EKVX NSCLC = test system: EKVX NSCLC
SN12C renal = test system: SN12C renal
UO-31 renal = test system: UO-31 renal
TK-10 renal = test system: TK-10 renal
ACHN renal = test system: ACHN renal
A498 renal = test system: A498 renal
CCRF-CEM leukemia = test system: CCRF-CEM leukemia
MOLT-4 leukemia = test system: MOLT-4 leukemia
SR leukemia = test system: SR leukemia
RPMI-8226 leukemia = test system: RPMI-8226 leukemia
OVCAR-8 ovarian = test system: OVCAR-8 ovarian
OVCAR-5 ovarian = test system: OVCAR-5 ovarian
OVCAR-4 ovarian = test system: OVCAR-4 ovarian
SK-OV-3 ovarian = test system: SK-OV-3 ovarian
IGROV1 ovarian = test system: IGROV1 ovarian
OVCAR-3 ovarian = test system: OVCAR-3 ovarian
HS 578T breast = test system: HS 578T breast
NCI/ADR-RES ovarian = test system: NCI/ADR-RES ovarian

Row | Structure (SMILES) | growth (SK-MEL-2 melanoma) | growth (EKVX NSCLC) | growth (SN12C renal) | growth (UO-31 renal) | growth (TK-10 renal) | growth (ACHN renal) | growth (A498 renal) | growth (CCRF-CEM leukemia) | growth (MOLT-4 leukemia) | growth (SR leukemia) | growth (RPMI-8226 leukemia) | growth (OVCAR-8 ovarian) | growth (OVCAR-5 ovarian) | growth (OVCAR-4 ovarian) | growth (SK-OV-3 ovarian) | growth (IGROV1 ovarian) | growth (OVCAR-3 ovarian) | growth (HS 578T breast) | growth (NCI/ADR-RES ovarian)
1 | COC1OC(COS(=O)OC)C(O)C(O)C1OS(=O)OC (configuration not stated) | 112% | 103% | 106% | 88.8% | 88.6% | 106% | 116% | 101% | 92.1% | 80% | 99.7% | 114% | 90.5% | 116% | 104% | 97.7% | 106% | 102% | 98.1%
2 | CN1CCN(CCC(=O)Nc2cccc(-n3cc(-c4ccncc4)c(-c4ccc(Cl)c(O)c4)n3)c2)CC1 | 34.5% | 74.1% | 61.8% | 46.9% | 103% | 45.5% | 34.5% | 24.9% | 25.6% | 5.5% (active) | 19.9% | 54.8% | 67.7% | 56% | 46.2% | 55.8% | 14.4% | 43.1% | 29.7%
3 | COc1cc(C)ccc1Oc1nc(Nc2ccc(N3CCOCC3)cc2)ncc1NC(=O)Nc1cc(C(F)(F)F)cc(C(F)(F)F)c1 | 88.6% | 80.7% | 58.1% | 67.5% | 51.1% | 24.4% | 67.8% | 41.9% | 19.2% | 28.3% | 61.9% | 44.3% | 106% | 66.3% | 101% | 64% |  | 43.6% | 46.6%
4 | COc1ccc(/C(C#N)=C/c2cccc(OC)c2OC)cc1 | 77.1% | 99.9% | 89.8% | 78.1% | 96.7% | 99% | 87.2% | 80.5% | 82.8% | 41.2% | 91.1% | 96% | 97.7% | 98.8% | 96.2% | 80.6% |  | 91.6% | 53.3%
5 | COc1cc(-c2nn(-c3cccc(NC(=O)NCCNC(=O)c4ccccc4)c3)cc2-c2ccncc2)ccc1Cl | -20.9% (active) | 34.2% | 25.2% | 13.6% | 36.3% | 12.2% | -3.29% (active) | 7.68% (active) | 4.74% (active) | 5.61% (active) | 5.06% (active) | 8.83% (active) | 33% | 26.6% | 33.6% | 28.1% | 21.1% | 30.9% | 46.1%
6 | CCN(CC)CCOc1cccc2c1C(=O)c1ccccc1C2=O | 91.8% | 95.2% | 90.9% | 62.2% | 97.6% | 92.5% | 87.5% | 92.6% | 96.4% | 88.4% | 86% | 85.7% | 102% | 86.7% | 82.2% | 102% | 102% | 90% | 92.5%
7 | Cc1ccc(NCCN(C)CC(C)O)c2c(=O)c3ccccc3sc12 (configuration not stated) | 90.6% | 86.4% | 49.6% | 41.5% | 45% | 29.5% | 68.4% | 31.3% | 2.58% (active) | 2.49% (active) | 19% | 33.9% | 61.8% | 59.9% | 54.9% | 38.4% |  | 55.2% | 44.7%
8 | CN(C)CCCOc1ccc(OCCCN(C)C)c2c1C(=O)c1ccccc1C2=O | -53.4% (active) | 13.6% | 6.55% (active) | 62.7% | -6.02% (active) | 10.8% | -31.9% (active) | 2.78% (active) | 5.64% (active) |  | -20.6% (active) | 7.14% (active) | 8.93% (active) | 2.16% (active) | 13.8% | 3.65% (active) | 3.4% (active) | 23% | 
